Most compounds without a hit are left out; they make up all but 19% or so of the library.
TGFb inhibitor – blocks TGF-b signaling; actives 1.2% (n = 410,000); Potency, µM (top dose mostly 46.1 µM), inactives show top-dose activity, negative = inhibition, actives largely listed as inhibitors; HepG2 CAGA-GFP TGF-b/SMAD3 reporter, GFP fluorescence, 18 h; TGF-beta stimulated, 500 pg/mL final; further: potency means the concentration at half of the fitted maximal effect; on the % scale 0 is the no-effect control and ±100 the full control effect; nearly all actives have a fitted effect of over 65% in size
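Smad-responsive CAGA-GFP expression was quantified in HEPG2 cells exposed to compounds and 500 pg/mL final TGF-beta for 18 h at 37 degrees C; unstimulated wells defined full inhibition.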
IL1B secr inh – inhibitors of inflammasome signaling (IL-1 beta secretion). AID 743279. THP-1 LPS/ATP IL-1B secretion, AlphaLISA, 16 h; stronger effect = lower value. activity change, % at 57.5 µM. actives 4.7% (n = 360,000); in the data active means activity change below about -50%; inconclusive means mostly about -30% to -49%; further: on the % scale 0 is the no-effect control and ±100 the full control effect
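Secreted IL-1B measured by AlphaLISA bead assay after 16 h compound exposure of THP-1 cells; compounds (final up to 57.5 uM) added 1 h before LPS (250 ng/mL) and ATP (1.25 mM) stimulation; lower signal means less secretion.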
S-ASM inh – blocks human secretory acid sphingomyelinase; actives 0.006% (n = 340,000); Potency, µM (doses to about 57.5 µM), for the others: top-dose activity change, negative = inhibition, most hits filed as inhibitors; AID 504937; placental ASM, HMU-PC fluorogenic substrate, 60 min; further: potency means the concentration at half of the fitted maximal effect
Target sequence (P17405 47-631 limits assumed): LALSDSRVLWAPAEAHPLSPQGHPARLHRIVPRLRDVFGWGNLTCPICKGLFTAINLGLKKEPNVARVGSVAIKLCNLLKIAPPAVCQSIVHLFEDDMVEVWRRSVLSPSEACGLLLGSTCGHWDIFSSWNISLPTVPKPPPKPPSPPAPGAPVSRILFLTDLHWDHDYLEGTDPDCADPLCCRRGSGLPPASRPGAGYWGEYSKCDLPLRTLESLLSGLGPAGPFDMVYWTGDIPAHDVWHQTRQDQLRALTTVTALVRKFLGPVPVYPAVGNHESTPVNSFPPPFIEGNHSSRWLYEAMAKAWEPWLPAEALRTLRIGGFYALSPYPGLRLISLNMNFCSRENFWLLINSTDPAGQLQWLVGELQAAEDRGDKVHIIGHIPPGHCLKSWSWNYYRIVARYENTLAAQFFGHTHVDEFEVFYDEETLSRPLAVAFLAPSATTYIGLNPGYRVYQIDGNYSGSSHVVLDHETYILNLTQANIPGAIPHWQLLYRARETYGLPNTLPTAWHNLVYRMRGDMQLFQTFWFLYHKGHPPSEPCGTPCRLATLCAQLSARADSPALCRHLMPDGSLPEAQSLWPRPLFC
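HMU-PC0 cleavage (9 uM final) by human placental ASM, 60 min at 37 °C following 10 min compound exposure at RT; stopped at pH 10, fluorescence Ex 386/Em 447 nm.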
TDP1 cell noCPT – qHTS for Inhibitors of human tyrosyl-DNA phosphodiesterase 1 (TDP1): qHTS in cells in absence of CPT; DT40 Tdp1-/- hTDP1 cells, no CPT, ATP luminescence, 48 h; Potency, µM (series often up to 46.2 µM), for inactives: at the top dose activity change, negative = growth inhibition, actives largely listed as inhibitors; actives 15% (n = 420,000); AID 686978, 2013; further: potency means the concentration at half of the fitted maximal effect; on the % scale 0 is the no-effect control and ±100 the full control effect; nearly all actives have a fitted effect of over 55% in size
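Growth of hTDP1-complemented DT40 Tdp1-knockout cells is measured by ATP luminescence after at least 48 hr compound exposure at 37 °C, with DMSO substituting for the 20 nM CPT used in the parallel screen.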
HepG2 tox – counter-screen for TGF-b inhibitors: cytotoxicity in HepG2 cells; HepG2 CAGA-GFP viability, ATP luminescence, 18 h; Potency, µM (titrated, usually from 46.1 µM), for the others: at the highest dose activity change, negative = cytotoxicity, hits mostly cytotoxic; actives 0.76% (n = 410,000); AID 588856; further: potency means the concentration at half of the fitted maximal effect
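HepG2 CAGA-GFP cells (1000/well, DMEM with 1% FBS) received compound, then TGF-beta at 500 pg/mL final, and were incubated 18 hours at 37 degrees C. Viability was read by CellTiter-Glo luminescence. Media-only wells were set as complete cell-killing and DMSO as no toxicity.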
TDP1 cell CPT – growth inhibition of DT40 Tdp1-/-;hTDP1 cells with camptothecin (screen for TDP1 inhibitors); chicken DT40 Tdp1-/-;hTDP1 cells + 20 nM CPT, ATP luminescence, 48 h; Potency, µM (series often up to 46.2 µM), inactives show at the highest dose activity change, negative = growth inhibition, actives largely listed as inhibitors; actives 12% (n = 420,000); further: potency means the concentration at half of the fitted maximal effect; on the % scale 0 is the no-effect control and ±100 the full control effect; nearly all actives have a fitted effect of over 55% in size
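Chicken DT40 Tdp1-/- cells stably complemented with human TDP1 were seeded at 400 cells/well in medium containing 20 nM camptothecin, exposed to pin-transferred compounds, and grown at 37 °C for at least 48 hr. Viability was read as ATP luminescence.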
Active calls of the source: *; u = inconclusive; x = no result given; ! = a repeat was not active; [ ] = another dose, or the depositor's remark. Unless noted, the call rests on the fitted dose curve; in most records, active means well fitted curve in the direction sought with a large enough effect; inconclusive means small, poorly fitted or top-dose-only effect, or another doubt; inactive means no such curve, though single readings can be large; an effect the other way counts as inactive or inconclusive.

SMILES	TGFb inhibitor	IL1B secr inh	S-ASM inh	TDP1 cell noCPT	HepG2 tox	TDP1 cell CPT
CCOC(=O)c1sc(NC(=O)c2cc3nc(-c4ccc(Br)cc4)cc(C(F)(F)F)n3n2)c(C(=O)OCC)c1C	u	x	x	23µM*	-19%	u
CC(C)Oc1cccc(C(=O)C2CCCN(C(=O)c3ccccn3)C2)c1 (stereo not drawn)	-18%	36	-1%	10µM*	-10%	21µM*
CCc1cc(C(=O)NCc2c(C)ncc3c2CCN(C(=O)C2=CCCC2)C3)no1	x	x	x	-11%	x	12%[9.04 µM]
CCCCC(=O)O[C@]1(C(=O)CO)CC[C@H]2[C@@H]3CCC4=CC(=O)CC[C@]4(C)[C@H]3[C@@H](O)C[C@@]21C	-2%	-68*	-3%	u	-27%	u
CN(C)CCNc1c2c(nc3ccccc13)CCC2	-22%	-25	4%	18µM*	-30%	u
CCCC(=O)N1c2nc(C(C)C)nn2C2(CCCCC2)[C@@H]2CCCC[C@@H]21	u	x	x	9.2µM*	-19%	10µM*
Cc1cc(C)c(S(=O)(=O)N2CCN(C(=O)c3c(C)nn(-c4ccccc4)c3Cl)CC2)c(C)c1	-53%	u	-9%	u	-9%	u
Cc1ccc(S(=O)(=O)N(C(=O)c2ccncc2)c2ccc(OC(=O)c3ccncc3)c3ccccc23)cc1	0%	-79*	11%	5.2µM*	-22%	2.6µM*
COc1cccc(N2CCN(C(=O)c3ccc(CS(=O)c4ccccc4C)o3)CC2)c1 (stereo not drawn)	-15%	28	-1%	0.58µM*	-6%	0.52µM*
COc1cc(C(=O)Nc2cccc(-c3nnc(-c4ccco4)o3)c2)ccc1OC(C)=O	2%	-88*	-8%	16µM*	2%	13µM*
OC(c1ccccc1)(c1ccc(F)cc1)C(c1ccccc1)N1CCOCC1 (stereo not drawn)	u	-2	-3%	18µM*	-57%	16µM*
CN(Cc1cc(Cl)cc(Cl)c1)CC(C(=O)c1ccccc1)c1ccccc1 (stereo not drawn)	u	-79*	-1%	7.3µM*	-20%	6.5µM*
CC(=O)Nc1ccc(S(=O)(=O)NC2=C(N3CCN(c4ccc(F)cc4)CC3)C(=O)c3ccccc3C2=O)cc1	11µM*	-7	x	16µM*	-96%	10µM*
CCOC(=O)C1(CCOc2ccccc2)CCN(Cc2ccc(O)c(Cl)c2)CC1	u	-24	-1%	13µM*	-46%	16µM*
CCc1ccc(S(=O)(=O)/N=C2/C=C(Sc3ncn[nH]3)C(=O)c3ccccc32)cc1	1.4µM*	-99*	1%	0.73µM*	2µM*	0.65µM*
O=C(CN1CCOCC1)N1CCN(S(=O)(=O)c2ccccc2)C1c1ccccc1 (stereo not drawn)	-6%	17	5%	-16%	6%	-20%
CN(c1ccc(OCC(=O)OCC(=O)Nc2ccc(OC(F)F)cc2)cc1)S(=O)(=O)c1cccs1	1%	0	2%	-3%	-2%	-6%
COc1ccc(-c2noc(C)c2-c2ccc3ccccc3n2)c(O)c1	u	-10	-17%	u	-60%	u
COC(=O)c1c(C)sc(-c2c(-c3cccc(Cl)c3)[nH]c3c2c(=O)[nH]c(=O)n3C)c1O	87%	x	x	u	-1%	u
O=C(Nc1cc(Cl)cc(Cl)c1)c1cccc(OC(F)F)c1	u	-95*	-11%	u	-49%	18µM*
CCOC(=O)C1CCC(CN(Cc2ccccc2)S(=O)(=O)c2ccc(Cl)cc2)CC1 (stereo not drawn)	2%	x	x	u	-13%	u
Cc1ccc(NC(=O)CN2C(=O)C3(SCC(=O)N3c3ccc(F)c(F)c3)c3ccccc32)c(C)c1 (stereo not drawn)	1%	x	x	u	-14%	u
COc1ccc(NC(=O)Nc2cccc3c2O[C@H](CN(C)C(=O)Nc2ccc(C(F)(F)F)cc2)[C@@H](C)CN([C@H](C)CO)C3=O)cc1	u	-17	-17%	16µM*	-5%	26µM*
CCOc1ccccc1N(CC(=O)Nc1ccccc1C(=O)N1CCOCC1)S(C)(=O)=O	-2%	-10	1%	1%	-13%	-3%
COc1cc(NC(=O)CN(c2ccc(C)cc2)S(=O)(=O)c2cccc3nonc23)cc(OC)c1	u	x	x	18µM*	-17%	u
SMILES	TGFb inhibitor	IL1B secr inh	S-ASM inh	TDP1 cell noCPT	HepG2 tox	TDP1 cell CPT
COc1ccc(S(=O)(=O)N2CCOCC2)cc1NC(=O)CN1CCCc2ccccc21	18%	10	-1%	u	6%	u
COc1ccc(NS(=O)(=O)c2ccc3oc(SC(C)C(N)=O)nc3c2)cc1 (stereo not drawn)	-4%	-12	3%	12µM*	-20%	16µM*
O=S1(=O)CCOC[C@H](CC2CCCCC2)N1Cc1cccc(C(F)(F)F)c1	u	-2	-18%	18µM*	13µM*!	u
CCN1CCN(c2ncnc3scc(-c4ccc(C)cc4)c23)CC1	-6%	-15	2%	u	-22%	u
Cc1ccc(-c2cn3cccnc3n2)cc1NC(=O)C(C)(C)Oc1ccc(Cl)cc1	u	x	x	18µM*	-52%	u
COc1ccc(CN(C)C(=O)CNC(=O)c2sc3ccccc3c2Cl)c(OC)c1	-15%	u	x	u	-22%	-27%
COc1ccc(OC(C)C(=O)N2CCc3ccccc3C2)cc1 (stereo not drawn)	-16%	35	2%	21µM*	-19%	u
CC(=O)c1cccc(N(C(=O)Cn2nnc3ccccc32)C(C(=O)NCc2ccccc2)c2ccc(F)cc2)c1 (stereo not drawn)	u	x	x	u	-10%	u
Cc1ccc(C(=O)CN(CCCC(N)=O)C(=O)c2ccncc2)cc1	1%	24	2%	8%	-5%	0%
O=C(NCc1csc(-c2cccs2)n1)Nc1ccc(F)cc1F	u	-8	-4%	12µM*	-9%	u
COc1ccc(N(Cc2cccs2)C(=O)c2ccc(C(C)(C)C)cc2)cc1	u	x	x	u	-28%	u
